SMN2 splice up: qHTS Assay for Enhancers of SMN2 Splice Variant Expression; HEK293 SMN2-luciferase splicing reporter, luminescence, 30-36 h; Potency, µM (series often up to 46.1 µM), for inactives: at the top dose activity change, positive = activation, actives largely listed as activators; hit rate 2.8% among 210,000; also: % of control where 0% means no effect; nearly all actives have a fitted effect of over 55% in size
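qHTS luciferase splicing reporter: luminescence rises when SMN2 exon 7 is included in transfected HEK293 cells. Compound exposure lasted 30-36 h at 37C, with 4.5 mM final sodium butyrate as control, followed by a ONE-Glo read.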
FLuc modulator: qHTS profiling assay for firefly luciferase inhibitor/activator using purifed enzyme and Km concentrations of substrates (counterscreen for miR-21 project); Luciferin 4-monooxygenase (Photinus pyralis), P08659; purified FLuc, Km substrates, luminescence inhibition; Potency, µM (titrated, usually from 57.5 µM), inactives show at the highest dose activity change, negative = inhibition, hits mostly inhibitors; hit rate 6.9% among 360,000; AID 588342, 2011;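 also: plate controls were vehicle for no effect and reference inhibitor for full effect; nearly all actives have a fitted effect of over 55% in size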
Target sequence (P08659 whole entry, looked up): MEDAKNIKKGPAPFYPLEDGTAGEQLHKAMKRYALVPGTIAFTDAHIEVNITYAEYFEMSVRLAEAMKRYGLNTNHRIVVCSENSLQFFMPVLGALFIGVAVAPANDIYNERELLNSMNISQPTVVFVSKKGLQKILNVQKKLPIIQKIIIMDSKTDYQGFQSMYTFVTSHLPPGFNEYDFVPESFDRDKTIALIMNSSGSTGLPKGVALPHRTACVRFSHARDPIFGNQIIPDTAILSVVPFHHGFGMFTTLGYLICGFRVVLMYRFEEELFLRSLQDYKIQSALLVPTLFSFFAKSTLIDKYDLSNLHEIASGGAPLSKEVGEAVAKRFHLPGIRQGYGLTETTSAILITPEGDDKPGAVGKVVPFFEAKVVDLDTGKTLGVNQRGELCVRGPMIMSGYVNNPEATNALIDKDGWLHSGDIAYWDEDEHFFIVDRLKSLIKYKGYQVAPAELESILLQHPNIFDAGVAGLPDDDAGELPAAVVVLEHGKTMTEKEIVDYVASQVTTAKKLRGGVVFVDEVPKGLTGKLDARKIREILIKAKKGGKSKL
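Purified P. pyralis luciferase (10nM final) with 10uM D-luciferin and 10uM ATP (Km levels) in 50mM Tris acetate pH 7.5, 10mM Mg acetate, 0.01% Tween-20, 0.05% BSA; qHTS 6-point titration, ~60 µM downward; luminescence read.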
NPC1 promoter act: qHTS Assay for NPC1 Promoter Activators; AID 485313, 2010; hit rate 2.4% among 320,000; Huh7 NPC1 promoter luciferase reporter, 24 h; Potency, µM (doses to about 9.22 µM), without a hit: at the highest dose activation, most hits filed as activators; also: % of control where 0% means no effect; nearly all actives have a fitted effect of over 60% in size
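Quantitative HTS used a cell-based reporter: Huh7 cells stably bearing the NPC1 promoter upstream of luciferase were treated with compounds for 24 h, and promoter activation was read as luminescence.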
Rab9 prom act: qHTS Assay for Rab9 Promoter Activators. Huh7 Rab9 promoter-luciferase reporter, luminescence, 24 h. Potency, µM (top dose mostly 9.22 µM), for inactives: at the highest dose activation, negative = inhibition, hits mostly activators. hit rate 2.8% among 320,000; also: % of control where 0% means no effect; nearly all actives have a fitted effect of over 60% in size
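Cells were plated at 1500 per well in reduced-serum medium with 10% FBS and left 2 h. Compound in DMSO was then added for 24 h at 37 °C. Reporter signal was read by luminescence after 10 min with luciferase detection reagent.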
ELG1 genotoxic: qHTS screen for small molecules that induce genotoxicity in human embryonic kidney (HEK293T) cells expressing luciferase-tagged ELG1; HEK293T ELG1-luciferase reporter, luminescence, 16 h; hit rate 1.3% among 330,000; Potency, µM (titrated, usually from 46 µM), without a hit: at the top dose activity change, positive = activation, hits mostly activators; AID 504466, 2011; also: % of control where 0% means no effect; nearly all actives have a fitted effect of over 60% in size
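DMSO vehicle served as control against compound-treated ELG1-luciferase HEK293T cells; exposure lasted 16 hr at 37 °C and 5% CO2, followed by ONE-Glo luminescence detection after 30 min.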
* marks the source's active call; other numbers are inactive results; ? = inconclusive; . = not tested or not shown; [ ] = dose if it differs, or a comment. Shown are actives, neighbours in structure and some others; about 7.4% of the full set was active somewhere. Calls follow the shape of the dose curve; as a rule, active = well fitted curve in the direction sought with a large enough effect; inconclusive = small, poorly fitted or top-dose-only effect, or another doubt; inactive = no such curve, though single readings can be large; an effect the other way counts as inactive or inconclusive. Potency is read from the fitted curve at half-maximal effect.

SMILES | SMN2 splice up | FLuc modulator | NPC1 promoter act | Rab9 prom act | ELG1 genotoxic
Cc1ccc2nc(-c3ccc(Cl)c(NC(=O)c4cccnc4)c3)oc2c1 | -4% | 0.6µM* | . | . | .
C#CCSc1nnc(-c2ccc([N+](=O)[O-])cc2)o1 | 20% | ? | 26% | 3.2µM* | 16%
O=C1COc2ccc(-c3csc(NCCc4ccccc4)n3)cc2N1 | -51% | 27µM* | -1% | 0% | -7%
Cc1ccc(CNC(=O)C2(S(=O)(=O)c3ccccc3)CC=CC2)cc1 | . | 15µM* | 4µM* | 4µM* | ?
Cc1cc(N2CCOCC2)n2cc(-c3ccc(F)cc3)nc2n1 | . | ? | 3% | -2% | 4%
Cc1ccc(/C=N/Nc2cccc3cccnc23)c(O)c1 | . | 1.5µM* | 4µM* | ? | ?
O=C(N/N=C/c1cccs1)c1cccc(NC(=O)c2ccccc2Cl)c1 | 1% | 24µM* | 10% | 8% | 1%
O=C(COC(=O)c1cccc(F)c1)Nc1ccc2c(c1)OCCO2 | . | 1.9µM* | 3% | 9% | 6%
CCOC(=O)C1CCN(c2ncnc3c2cnn3-c2ccccc2)CC1 | 18% | ? | -1% | -1% | ?
Nc1c(-c2ccc(Cl)cc2)nnn1-c1ccccc1 | . | ? | 3.2µM* | 2.2µM* | ?
Cc1ccc(-c2csc(NC(=O)c3ccc(C)o3)n2)cc1 | -4% | ? | -1% | -2% | 0%
Cc1nc(-c2ccccc2)sc1-c1ccn[nH]1 | 7.9µM* | 1.5µM* | 1.4µM* | 2.8µM* | 2.6µM*
CCOC(=O)c1ccc(NC(=O)C(=O)NCc2ccccn2)cc1 | -3% | -12% | 4% | -2% | 3%
Cc1ccc(NC(=O)/C=C/c2ccccc2)c(Br)c1 | 8.9µM* | 2.7µM* | . | . | .
O=C(NCc1nc2ccccc2[nH]1)C1=C[C@@H](c2ccc3c(c2)OCO3)C[C@@H](OCc2ccc(CO)cc2)O1 | . | 0% | -6% | -4% | -7%
O=C(c1ccc(F)cc1)N1CCC(c2nc3ccccc3s2)CC1 | . | -10% | . | . | .
CC(NCC(=O)Nc1ccccc1C(=O)NC1CC1)c1ccco1 (centres undefined) | . | 2% | -13% | 5% | 0%
CC(C)CN1CC[C@@]2(CCCN(C(=O)c3ccco3)C2)C1 | -9% | . | . | . | .
CCOC(=O)c1ccc(NC(=O)CSc2nc3sc(C(=O)O)c(C)c3c(=O)[nH]2)cc1 | -1% | 17µM* | -3% | ? | 3%
Cc1cc(=O)[nH]c(N/N=C/c2cccs2)n1 | 6% | 17µM* | 12% | 12% | 8%
N/C(=N\OC(=O)c1cc(Cl)ccc1Cl)c1ccncc1 | . | 13µM* | 20% | ? | ?
CCCCCN=Cc1c(C)[nH]n(-c2nc3ccccc3s2)c1=O | 11% | 4.8µM* | ? | ? | 2.9µM*
C1CCC(c2nn3c(-c4n[nH]c5c4CCC5)nnc3s2)CC1 | . | -9% | 0% | -2% | 2%
COc1ccc(CNC(=O)COC(=O)CO/N=C(\C)c2ccc3c(c2)OCO3)cc1 | . | -1% | 0% | -6% | -3%
O=C(Nc1cccc(F)c1)NC1CCCCC1 | 18µM* | 24µM* | ? | ? | ?
SMILES | SMN2 splice up | FLuc modulator | NPC1 promoter act | Rab9 prom act | ELG1 genotoxic
CN(C(=O)c1cccnc1)c1nnc(-c2ccccn2)s1 | . | 19µM* | ? | ? | ?
Cc1c(C(=O)Nc2nccs2)oc2ccc(F)cc12 | . | ? | 3.5µM* | 1.6µM* | 14%
CCOc1ccc(NC(=O)CSc2nc(NS(=O)(=O)c3ccc(C)cc3)cc(=O)[nH]2)cc1 | . | 21µM* | 0% | 1% | 0%
COc1ccc(-c2[nH]ncc2/C=N/NC(=O)c2ccc(Br)cc2)c(OC)c1 | 6% | ? | 1% | 0% | -7%
CCCCC(=O)Nc1ccc(C(=O)OCc2cc(=O)n3ccsc3n2)cc1 | . | -3% | . | . | .
CCOc1ccccc1Nc1sc(C(=O)c2ccc(Cl)cc2)c(N)c1S(=O)(=O)c1ccccc1 | . | -1% | . | . | .
CCN1CCN(Cc2ccc(NC(=O)c3cc(NC(=O)c4ccno4)cc(OC)c3)cc2C(F)(F)F)CC1 | . | -3% | -3% | -6% | -3%
CCN(CC(=O)Nc1ccc(NC(C)=O)cc1)C(=O)CCCOc1ccc(C(C)(C)C)cc1 | . | 15µM* | 0% | 0% | ?
N[C@@H](CCS(=O)O)C(=O)O | -3% | . | . | . | .
COc1ccc(-c2[nH]c(-c3cccc(OC)c3)nc2SCC(=O)Nc2ccc3c(c2)OCO3)cc1 | 1% | -9% | . | . | .
COc1ccc(/C(N)=N/OC(=O)/C=C/c2ccccc2)cc1 | 24% | 15µM* | -3% | 18% | 5%
Cc1ccccc1-c1noc(-c2ccccc2C(=O)O)n1 | . | 19µM* | 19% | 17% | 14%
CCOC(=O)c1sc(SCC(=O)Nc2ccc(N(C)C)cc2)nc1N | -7% | 6µM* | -1% | -11% | 13%
O=C(CSCc1ccccc1)Nc1ccc(F)c(F)c1 | ? | 17µM* | 24% | ? | ?
COc1ccc(Cl)cc1C(=O)Nc1ccccc1N1CCCCC1 | . | -4% | -5% | -7% | -4%
CCSC1=NCCN1C(=O)c1ccc(S(=O)(=O)N(C)C)cc1 | -15% | -1% | -3% | -4% | 0%
CSc1nc(-c2ccc(Cl)cc2)nn1C(=O)c1ccccc1 | . | 11µM* | 25% | ? | 17%
Cc1cccc(OCc2ccc(C(=O)N3CCOCC3)o2)c1 | . | 0% | 3% | 3% | -1%
Cc1ccc(C(=O)CSc2nnc(COc3cccc(C)c3)o2)cc1 | ? | -13% | -4% | 3% | 0%
CC1CCCCN1C(=O)COC(=O)c1ccc2ccccc2n1 (centres undefined) | . | 8.5µM* | -8% | -4% | 1%
O=C(O)c1ccc(-c2nnn(Cc3cccc(C(F)(F)F)c3)n2)cc1 | . | 2% | 2% | 0% | 1%
CCOc1ccc(NC(=O)Cn2cc(C(=O)c3ccc(F)cc3)c(=O)c3cc4c(cc32)OCCO4)cc1 | -1% | 2% | . | . | .
CC(=O)OCC1=C(C(=O)O)N2C(=O)C(NC(=O)Cc3cccs3)C2SC1 (centres undefined) | 9% | . | . | . | .
Cc1cccc(C2c3[nH]c4ccccc4c3CCN2Cc2cccn2-c2ncccn2)c1 (centres undefined) | 20µM* | -19% | 1% | ? | -6%
COc1ccc(C(=O)NCCS(=O)(=O)N(C)Cc2ccccc2)cc1 | . | 5% | -1% | -5% | -3%
Cc1ccc(C(=O)Nc2ccc3ccccc3c2)cc1 | . | 0.076µM* | 0.1µM* | 0.22µM* | 0.29µM*
CCC(C)c1ccc(NC(=O)CSc2nncn2N)cc1 (centres undefined) | -11% | ? | 16% | 6% | ?

Assay outcomes from PubChem.
